Screening results as filed in PubChem BioAssay.
TEAD-YAP block: TEAD-YAP interaction inhibition; HEK-TIYL cells, TEAD-Gal4/YAP UAS-luciferase luminescence; inhibition, % at 9.12 µM; 640,000 compounds, 1.4% hits; in the data active = inhibition above about 32%;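 note: 0% = median of test compound wells and 100% = reference inhibitor wells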
GPR151 ag: activators of human GPR151. PathHunter beta-arrestin GPR151 cells, luminescence. activation, % at 11.2 µM. 650,000 compounds, 1% hits; in the data active = activation above about 4.9%;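 note: 0% = median of compound wells and 100% = cells with positive control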
Target sequence (Q8TDV0 whole entry, looked up): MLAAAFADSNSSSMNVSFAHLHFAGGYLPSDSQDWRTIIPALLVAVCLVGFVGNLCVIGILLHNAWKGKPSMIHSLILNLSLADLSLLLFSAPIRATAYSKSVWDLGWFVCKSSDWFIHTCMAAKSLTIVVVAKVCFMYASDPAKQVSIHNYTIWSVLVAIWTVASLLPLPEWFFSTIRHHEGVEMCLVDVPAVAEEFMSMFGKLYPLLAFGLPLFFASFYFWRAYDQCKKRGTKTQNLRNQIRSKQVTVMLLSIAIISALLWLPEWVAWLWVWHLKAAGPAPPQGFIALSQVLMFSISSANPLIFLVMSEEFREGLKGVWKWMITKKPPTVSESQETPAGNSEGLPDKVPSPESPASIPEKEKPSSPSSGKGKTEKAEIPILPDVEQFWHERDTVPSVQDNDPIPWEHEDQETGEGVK
FBW7 activator: activators of human E3 ligase FBW7 | 650,000 compounds, 0.13% hits | normalized activity (activation), % at 26.1 µM | AlphaScreen FBW7–phospho-cyclin E peptide binding, activator screen | Q969H0 | AID 1259310; in the data active = normalized activity above about 1.9%;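 note: purified mutant Fbw7 with reduced substrate affinity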
MITF primary: blocks human microphthalmia-associated transcription factor; O75030; AlphaScreen MITF homodimerization, bead proximity signal; inhibition, % at 2.6 µM; 650,000 compounds, 0.91% hits; in the data active = inhibition above about 50%;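 note: 0% = vehicle wells with protein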
MITF inh conf: confirmation of human MITF inhibitors. 4,700 compounds, 16% hits. AID 1259372. AlphaScreen MITF homodimerization, biotin/His-MITF beads. inhibition, % at 2.6 µM. shares compounds with MITF primary;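 active = inhibition above a cutoff derived from the DMSO control wells, cut at about 28% in these data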;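 note: 0% = MITF dimer wells with DMSO only; inhibitors lower the bead chemiluminescence by keeping MITF from dimerizing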
AlphaScreen intf2: AlphaScreen optical interference, counter-screen. shares compounds with MITF primary. LysRS AlphaScreen counterscreen, signal interference, triplicate. inhibition, % at 2.6 µM. 4,700 compounds, 7.6% hits. AID 1259376;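 active = inhibition above a cutoff derived from the DMSO control wells, cut at about 30% in these data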
Starred values were filed as active, the others as inactive. The list is not random: actives were taken first. Their share in the collection is about 3.5%.

COc1ccc(COCC(O)CN2CCN(C(C)=O)CC2)cc1 (stereo not given) was read as TEAD-YAP block 1, GPR151 ag -1, FBW7 activator 0 and MITF primary 22.
Screening COc1ccccc1C(=O)Oc1ccc(C)cc1-n1nc2ccccc2n1 returned TEAD-YAP block -51, GPR151 ag -9, FBW7 activator 0 and MITF primary 16.
For Cc1ccc(Cn2c(-c3nonc3N)nc3ccccc32)cc1 the results were TEAD-YAP block -9, GPR151 ag 0, FBW7 activator 0 and MITF primary -4.
Screening COc1cccc(CN2CCN(C(=O)Nc3cccc(Cl)c3)CC2)c1 returned TEAD-YAP block -6, GPR151 ag -1, FBW7 activator 0, MITF primary 51*, MITF inh conf 3 and AlphaScreen intf2 10.
For Cc1ccc(NC(=O)N2CCOCC2)cc1 the results were TEAD-YAP block -3, GPR151 ag -1, FBW7 activator 0 and MITF primary -11.
For NS(=O)(=O)c1ccc(N=Cc2ccc(OC(=O)c3ccccn3)cc2)cc1 the results were TEAD-YAP block -10, GPR151 ag -2, FBW7 activator 0, MITF primary 55*, MITF inh conf 17 and AlphaScreen intf2 45*.
CC1CCN(CC(=O)Nc2ccc(N3CCCCCC3)cc2)CC1 was read as TEAD-YAP block -2, GPR151 ag 4, FBW7 activator 0, MITF primary 52*, MITF inh conf 20 and AlphaScreen intf2 33*.
For COc1ccc(C(=O)COC(=O)c2ccc(Cl)cc2N)cc1 the results were TEAD-YAP block -2, GPR151 ag 0, FBW7 activator 0 and MITF primary -4.
For COc1ccc(CN(C)CCc2ccccn2)cc1OC the results were TEAD-YAP block -2, GPR151 ag -2, FBW7 activator 0, MITF primary 77*, MITF inh conf 0 and AlphaScreen intf2 2.
`CCOc1cccc(OCCN2CC(C)OC(C)C2)c1` (stereo not given) gave TEAD-YAP block -6, GPR151 ag 0, FBW7 activator 0, MITF primary 53*, MITF inh conf 12 and AlphaScreen intf2 12.
Screening Fc1ccc(CN2CCN(Cc3ccccn3)CC2)cc1 returned TEAD-YAP block -52, GPR151 ag 3, FBW7 activator 0, MITF primary 70*, MITF inh conf 9 and AlphaScreen intf2 16.
Clc1ccc(OCCN2CCNCC2)c(Br)c1 was read as TEAD-YAP block 13, GPR151 ag 2, FBW7 activator 0, MITF primary 65*, MITF inh conf -13 and AlphaScreen intf2 -2.
Screening C=CCNC1CCN(c2ccc(C(=O)N3CCCC(O)C3)cc2)CC1 (stereo not given) returned TEAD-YAP block 2, GPR151 ag 1, FBW7 activator 0 and MITF primary 7.
For CCC(=O)N1N=C(c2ccc(F)cc2)CC1c1ccc(N(C)C)cc1 (stereo not given) the results were TEAD-YAP block -20, GPR151 ag 2, FBW7 activator 0 and MITF primary 10.
For Cc1cc(OCCn2ccnc2)cc(C(C)C)c1 the results were TEAD-YAP block -5, GPR151 ag 0, FBW7 activator 0, MITF primary 57*, MITF inh conf 5 and AlphaScreen intf2 -1.
CCc1ccccc1NC(=O)CN(C)C(=O)CN(C)Cc1ccccc1OC was read as TEAD-YAP block -6, GPR151 ag 0, FBW7 activator 0, MITF primary 81*, MITF inh conf 16 and AlphaScreen intf2 15.
`CN(CCc1ccccn1)Cc1ccc(Cl)cc1` gave TEAD-YAP block 4, GPR151 ag 0, FBW7 activator 1, MITF primary 83*, MITF inh conf -2 and AlphaScreen intf2 0.
`COc1ccc(C2C(C(=O)OCCc3ccccc3)=C(C)NC3=C2C(=O)CC(c2ccccc2)C3)cc1` (stereo not given) gave TEAD-YAP block 0, GPR151 ag 1, FBW7 activator 2 and MITF primary 7.
`NC(=O)C1CCN(CC(=O)NCCc2ccccc2)CC1` gave TEAD-YAP block 3, GPR151 ag 5, FBW7 activator 0, MITF primary 57*, MITF inh conf -4 and AlphaScreen intf2 -4.
Screening COc1ccc(CN(C)CCc2ccccn2)c(OC)c1 returned TEAD-YAP block 2, GPR151 ag -1, FBW7 activator 0, MITF primary 77*, MITF inh conf 4 and AlphaScreen intf2 3.
`CCOc1cccc(OCCCN2CCN(CC)CC2)c1` gave TEAD-YAP block -2, GPR151 ag -2, FBW7 activator 0, MITF primary 74*, MITF inh conf 18 and AlphaScreen intf2 16.
For CCOc1ccc(OCCO/N=C/c2ccc(OCC)c(OC)c2)cc1 the results were TEAD-YAP block 1, GPR151 ag 0, FBW7 activator 0 and MITF primary -2.
CN(C)S(=O)(=O)c1ccc(-c2csc(-c3ccc(Cl)cc3)n2)cc1 was read as TEAD-YAP block 1, GPR151 ag 1, FBW7 activator 0 and MITF primary 0.
For O=S(=O)(Nc1ccc2c(c1)OCCO2)c1ccc(Cl)cc1 the results were TEAD-YAP block -8, GPR151 ag -1, FBW7 activator 0 and MITF primary 5.
COc1ccc(C(=O)/C=C/Nc2ccc(O)cc2C)cc1OC was read as TEAD-YAP block -14, GPR151 ag -1, FBW7 activator 0 and MITF primary 7.
CC(C)(C)N1C(=O)C2C(c3ccccc3)C3C=CC2(O3)C1C(=O)NC1CCCC1 (stereo not given) was read as TEAD-YAP block -3, GPR151 ag 0, FBW7 activator 0 and MITF primary -10.
For COc1cc(CN2CCN(Cc3ccccc3F)CC2)cc2c1OCO2 the results were TEAD-YAP block -6, GPR151 ag -1, FBW7 activator 0, MITF primary 81*, MITF inh conf 0 and AlphaScreen intf2 6.
For CCCCC(=O)NC(c1ccco1)c1cc([N+](=O)[O-])c2cccnc2c1O (stereo not given) the results were TEAD-YAP block 3, GPR151 ag -1, FBW7 activator 0 and MITF primary 10.
Screening COc1ccc(C(=O)C2CCCN(S(=O)(=O)c3c(C)nn(C)c3Cl)C2)c(C)c1 (stereo not given) returned TEAD-YAP block 8, GPR151 ag 1, FBW7 activator 0 and MITF primary 17.
`CCCCCCCc1c2c(C)c(C(=O)OCC)nc-2cc2n1C(C)C(C)=C2C` (stereo not given) gave TEAD-YAP block 29, GPR151 ag 1, FBW7 activator 0 and MITF primary 3.
`COCCC(=O)NCC1Cc2cc(-c3nc(C)cnc3C)ccc2O1` (stereo not given) gave TEAD-YAP block 1, GPR151 ag 2, FBW7 activator 0 and MITF primary 5.
